From PubChem BioAssay AID2284368 (EPA ToxCast) come the findings set out here.

Results filed as inconclusive are left out. Active and inactive are the calls of the source. Rule for the calls: active = hit-call score of the fitted dose curve at least 0.9, where 1 is the maximum; inconclusive = response in the unintended direction; inactive = score below 0.9.

Sequence of Estrogen receptor (Homo sapiens) (P03372 whole entry, looked up): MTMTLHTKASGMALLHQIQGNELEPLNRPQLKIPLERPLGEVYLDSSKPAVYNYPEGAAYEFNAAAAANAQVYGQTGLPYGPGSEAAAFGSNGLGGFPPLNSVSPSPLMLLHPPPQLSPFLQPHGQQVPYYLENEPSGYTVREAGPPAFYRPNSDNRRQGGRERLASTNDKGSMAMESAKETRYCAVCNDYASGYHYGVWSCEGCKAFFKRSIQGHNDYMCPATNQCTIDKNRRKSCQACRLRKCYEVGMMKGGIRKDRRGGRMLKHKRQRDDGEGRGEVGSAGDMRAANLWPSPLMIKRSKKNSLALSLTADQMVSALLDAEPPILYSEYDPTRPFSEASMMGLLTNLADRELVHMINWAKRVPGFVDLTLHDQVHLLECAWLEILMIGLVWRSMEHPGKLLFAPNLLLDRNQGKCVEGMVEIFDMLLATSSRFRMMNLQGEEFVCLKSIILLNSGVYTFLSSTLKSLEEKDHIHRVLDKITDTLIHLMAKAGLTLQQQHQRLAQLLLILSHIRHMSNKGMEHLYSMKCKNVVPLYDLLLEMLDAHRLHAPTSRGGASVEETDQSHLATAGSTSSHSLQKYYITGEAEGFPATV

This assay has as its target Estrogen receptor (Homo sapiens) (UniProt P03372). Nature of the assay: ATG_hERa_EcoTox2: Attagene TRANS-FACTORIAL EcoTox-2 HepG2 Assay for human Estrogen Receptor (ER). The protocol: ATG_EcoTox2 is a cell-based, multiplexed assay created by modifying the existing Attagene TRANS-FACTORIAL system to include a panel of nuclear receptors from some or all the following species: human (Homo sapiens), african clawed frog (Xenopus laevis), rainbow trout (Oncorhynchus mykiss), japanese medaka (Oryzias latipes), and zebrafish (Danio rerio). The ECOTOX2-FACTORIAL format uses HepG2, a human liver cell line, with measurements taken at 24 hours after chemical dosing in a 24-well plate. ATG_hERa_EcoTox2 is one of 29 assay components measured or calculated from the ATG_EcoTox2 assay. It is designed to make measurements of mRNA induction, a form of inducible reporter, as detected with fluorescence intensity signals by Reverse transcription polymerase chain reaction (RT-PCR) and Capillary electrophoresis technology.The assay endpoint ATG_hERa_EcoTox2 was analyzed in the positive analysis fitting direction relative to DMSO as the negative control and baseline of activity. Using a type of inducible reporter, measures of mRNA for gain-of-signal activity can be used to understand the reporter gene at the transcription factor-level as they relate to the gene ER. Furthermore, this assay endpoint can be referred to as a primary readout, because this assay has produced multiple assay endpoints where this one serves a reporter gene function. To generalize the intended target to other relatable targets, this assay endpoint is annotated to the nuclear receptor intended target family, where the subfamily is steroidal.
Human liver HepG2 cells are transiently transfected with multiple reporter transcription units (MRTUs) in 6-well plates using FuGene 6 reagent (Roche; 3 ml FuGene/1 mg DNA). The MRTU constructs are regulated by a cis-regulating element (promoter). Each RTU expresses a GAL4-UAS that regulates the transcription of a nearby target reporter gene sequence. A major difference between the CIS and TRANS system is that in CIS activities of endogenous TFs are measured, whereas the TRANS assay evaluates changes in activities of exogenous, chimeric NR-Gal4 proteins. […] At the end of 24 hour incubation, total RNA was isolated using TriZol reagent (Invitrogen). The isolated RNA is then reverse-transcribed using oligo(dT) primer and Mo-MLV reverse transcriptase (Invitrogen) with DNAse I (Ambion) treatment for 30 min. The one-tenth of the produced cDNA was amplified by PCR using Taq DNA polymerase (Invitrogen) and two reporter sequence-specific primers. The PCR products were fluorescently labeled by primer extension with 6-arboxyfluorescein (6-FAM) 5'-labeled reporter sequence-specific primer (2 min at 95 C, 20 s at 68 C and 10 min at 72 C) and these products were digested with 5U of HpaI (New England Biolabs) for 2h at 37 C. The fragments were purified using Qiaquick PCR columns (Qiagen), analyzed on an ABI 3130xL genetic analyzer (Applied Biosystems) with peak positions identified by using a set of X-rhodamine (ROX)-labeled MapMarker1000 molecular weight standards (BioVentures). The raw capillary electrophoresis data was processed using Attagraph software (Attagene).
On to `CC(C)OC(=O)C(C)(C)Oc1ccc(C(=O)c2ccc(Cl)cc2)cc1`, for which the molecule was classed as inactive.
Consider `C=C(c1ccc(C(=O)O)cc1)c1cc2c(cc1C)C(C)(C)CCC2(C)C`, for which the result was inactive.
Take `CN(CCOc1ccc(CC2SC(=O)NC2=O)cc1)c1ccccn1` (stereo unspecified): the outcome was inactive.
Usually AC50 stands for the midpoint of the concentration-response curve, whichever way the signal moves. As for `Cc1ccc(C)c(OCCCC(C)(C)C(=O)O)c1`, the AC50 is 50 µM (active).
For the molecule `CC(C)(Oc1ccc(C2CC2(Cl)Cl)cc1)C(=O)O` (stereo unspecified), the molecule was classed as inactive.
As for `Cc1c(C)c2c(c(C)c1O)CCC(C)(COc1ccc(CC3SC(=O)NC3=O)cc1)O2` (stereo unspecified), the call was inactive.
On to `CC(C)(Oc1ccc(CCNC(=O)c2ccc(Cl)cc2)cc1)C(=O)O`, for which the AC50 was 122 µM (active).
With `C[C@@H]1C[C@H]2[C@@H]3CCC4=CC(=O)C=C[C@]4(C)[C@@]3(F)[C@@H](O)C[C@]2(C)[C@@]1(O)C(=O)COP(=O)(O)O`, the outcome was inactive.
As to `Cc1cccc(Nc2cc(Cl)nc(SCC(=O)O)n2)c1C`, the call was inactive.
As to `C[C@]12C=CC(=O)C=C1CC[C@@H]1[C@@H]2C(=O)C[C@@]2(C)[C@H]1CC[C@]2(O)C(=O)CO`, the AC50 was 29.2 µM (active).
On the same count and under the same terms, the same measure for `CC(c1cc2ccccc2s1)N(O)C(N)=O` (stereo unspecified): 50 µM (active).
